{"source": "PubChem BioAssay AID1565", "about": "(Sanford-Burnham Center for Chemical Genomics, 2009)", "note": "About 3,200 (1.1%) of roughly 290,000 compounds were called active. The full list was thinned out, with actives kept by preference. A number with no mark means an inactive call. Cut-off read from the data, not from the text of the source: active = inhibition above about 60%; inactive = the rest."}
{"molecular_target": "Phosphoethanolamine/phosphocholine phosphatase (Homo sapiens) (UniProt Q8TCT1)", "sequence (Q8TCT1 whole entry, looked up)": "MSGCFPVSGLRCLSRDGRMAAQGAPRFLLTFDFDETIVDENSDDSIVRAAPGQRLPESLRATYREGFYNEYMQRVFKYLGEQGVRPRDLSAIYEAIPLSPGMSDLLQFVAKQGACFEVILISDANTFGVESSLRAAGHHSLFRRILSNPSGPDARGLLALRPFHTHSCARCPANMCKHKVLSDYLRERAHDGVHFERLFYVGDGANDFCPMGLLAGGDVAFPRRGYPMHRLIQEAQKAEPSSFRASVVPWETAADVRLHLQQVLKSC", "experiment": "PubChem AID 1565", "conditions": "recombinant PHOSPHO1, absorbance phosphatase assay; at 13.3 µM; stronger effect = higher value"}
{"smiles": "COC(=O)[C@@H]1CC(O)CN1C(=O)C12CC3CC(CC(C3)C1)C2", "note": "(some centres undefined)", "inhibition": "24.2%"}
{"smiles": "C=CCCC(=O)Nc1nc(C)c(-c2csc(Nc3ccc(Cl)cc3)n2)s1", "inhibition": "-1.4%"}
{"smiles": "COc1cc(Cl)c(C)cc1NC(=O)CSc1nnc(-c2cccnc2)n1Cc1ccco1", "inhibition": "28.9%"}
{"smiles": "Cc1cc(N2CCN(S(=O)(=O)c3ccc(C)c(C)c3)CC2)c2ccccc2n1", "inhibition": "-5.3%"}
{"smiles": "O=C(Cn1nnc2ccccc2c1=O)NCc1ccc(Cl)cc1", "inhibition": "62.9% (active)"}
{"smiles": "Cc1nn(CC(=O)NCCc2ccccc2)c(=O)c2cc3occc3n12", "inhibition": "-36.2%"}
{"smiles": "O=C(Nc1ccc(C(=O)O)cc1)/C(=C\\c1ccccc1)NC(=O)c1ccc(Br)cc1", "inhibition": "25%"}
{"smiles": "CC1CC(C)CN(c2ccc(S(=O)(=O)N3CCOCC3)cc2)C1", "note": "(centres undefined)", "inhibition": "33.4%"}
{"smiles": "O=C(NC1CCCC1)C(=O)c1c[nH]c2ccccc12", "inhibition": "62.6% (active)"}
{"smiles": "CCCSc1nc2sc3c(c2c(=O)n1-c1ccc(OC)cc1)CCN(C)C3", "inhibition": "31.6%"}
{"smiles": "CSc1nnc(-c2ccncc2)n1CCCN1CCCC1=O", "inhibition": "86.5% (active)"}
{"smiles": "O=C(O)CC1(CC(=O)Nc2cccc(C(F)(F)F)c2)CCCC1", "inhibition": "24%"}
{"smiles": "c1nnc2c3c4c(sc3ncn12)CCC4", "inhibition": "0.9%"}
{"smiles": "COc1cc(/C=N/O)ccc1OCc1ccc([N+](=O)[O-])cc1", "inhibition": "5.6%"}
{"smiles": "COc1ccccc1CCCNC(=O)C1CCC(=O)N(CCN2CCOCC2)C1", "note": "(centres undefined)", "inhibition": "4.2%"}
{"smiles": "Oc1ccc(C2Nc3cccc4cccc(c34)N2)cc1", "inhibition": "14.1%"}
{"smiles": "Cc1ccccc1N1CCN(C2CCCN(C(=O)c3cn4c(C)cccc4n3)C2)CC1", "note": "(centres undefined)", "inhibition": "22.3%"}
{"smiles": "C=CCn1c(-c2sc(-c3ccccc3)nc2C)n[nH]c1=S", "inhibition": "27.7%"}
{"smiles": "COc1ccc(C(=O)NC2CC2)cc1OC1CCN(Cc2ccc(SC)cc2)CC1", "inhibition": "27.3%"}
{"smiles": "COc1ccc(OC)c(CNC(=O)Cn2nc(C)c3c(C)n(-c4ccc(C)cc4)nc3c2=O)c1", "inhibition": "24%"}
{"smiles": "C/C(=N\\Nc1cccc(C(=O)O)c1)c1ccc2c(c1)Nc1ccccc1S2", "inhibition": "81.3% (active)"}
{"smiles": "COc1ccc(S(=O)(=O)N2CCOC2CNC(=O)C(=O)NCc2ccncc2)cc1C", "note": "(centres undefined)", "inhibition": "19.8%"}
{"smiles": "O=C(O)CSCC(=O)Nc1ccc(C(F)(F)F)cc1", "inhibition": "46.4%"}
{"smiles": "O=C1CC(N2CCN(c3ccc(F)cc3)CC2)C(=O)N1c1ccccc1", "note": "(centres undefined)", "inhibition": "-16.5%"}
{"smiles": "CCOCCCN(C)C1CCN(C(=O)c2oc3ccccc3c2NC(=O)Cc2cccc([N+](=O)[O-])c2)CC1", "inhibition": "16.9%"}
{"smiles": "Nc1nc(-c2ccccc2)cc(-c2ccccc2)n1", "inhibition": "19.2%"}
{"smiles": "CCOC(=O)c1ccc(NC2Nc3cc(C)nn3S2)cc1", "note": "(centres undefined)", "inhibition": "62.2% (active)"}
{"smiles": "COc1ccc(NC(=O)C2CCC(CNS(=O)(=O)c3csc(C(N)=O)c3)CC2)cc1OC", "note": "(centres undefined)", "inhibition": "48.8%"}
{"smiles": "Cc1cc2nnc(SCC(=O)N3CCN(c4ccccc4)CC3)n2c(N)n1", "inhibition": "40.7%"}
{"smiles": "NS(=O)(=O)c1ccc(CCNC(=O)Nc2ccc(Cl)cc2)cc1", "inhibition": "14.1%"}
{"smiles": "Cc1ccc(N(C(=O)CNC(=O)c2ccco2)C(C(=O)NC2CCCC2)c2ccncc2)cc1", "note": "(centres undefined)", "inhibition": "43.5%"}
{"smiles": "Cc1ccc(C(=O)N2CCC(n3nccc3NC(=O)Nc3cccc(F)c3)CC2)cn1", "inhibition": "64% (active)"}
{"smiles": "CCOC(=O)c1sc(NC(=O)c2ccncc2)nc1C", "inhibition": "-5.8%"}
{"smiles": "O=S(=O)(NCc1ccccc1)c1ccc(S(=O)(=O)N2CCCC2)cc1", "inhibition": "3.4%"}
{"smiles": "CCOc1ccccc1Nc1nnc(SCC(=O)Nc2cc(C)on2)s1", "inhibition": "61.5% (active)"}
{"smiles": "Cc1ccc(N2CCN(c3ccc([N+](=O)[O-])cn3)CC2)c(C)c1", "inhibition": "19.7%"}
{"smiles": "COc1cc(NC(=O)C2CC(c3ccccc3O)=NO2)c(OC)cc1Cl", "note": "(centres undefined)", "inhibition": "24.3%"}
{"smiles": "O=C(C[C@H]1C(=O)N(c2ccc(F)c(F)c2)C[C@@H]1Cc1ccccc1)Nc1ccccc1", "inhibition": "-7.3%"}
{"smiles": "Cc1ccc(C(=O)CSc2nnc(Cn3nnc4ccccc43)n2C)cc1", "inhibition": "-7.4%"}
{"smiles": "CC(C)CCOc1ccc(C(=O)C[N+]2(C)CCOCC2)cc1", "inhibition": "90.6% (active)"}
{"smiles": "O=C(CSc1nnc(-c2cccs2)n1Cc1ccco1)c1ccc2c(c1)OCO2", "inhibition": "-69.6%"}
{"smiles": "Cn1nccc1NS(=O)(=O)c1ccc(F)cc1", "inhibition": "69.9% (active)"}
{"smiles": "COc1ccccc1N1CC(C(=O)Nc2nnc(SCC(=O)NC(C)C)s2)CC1=O", "note": "(centres undefined)", "inhibition": "-84.3%"}
{"smiles": "Cc1cccnc1NC(=O)c1cccc(S(=O)(=O)N2CCN(c3ccc(F)cc3)CC2)c1", "inhibition": "27%"}
{"smiles": "N#Cc1ccc(C2N=C(c3ccccc3)NO2)cc1", "note": "(centres undefined)", "inhibition": "30.4%"}
{"smiles": "Cn1c(=O)c2c(nc(NCCNC(=O)c3ccco3)n2Cc2ccccc2F)n(C)c1=O", "inhibition": "26.1%"}
{"smiles": "Cn1c(SCC(=O)c2cccs2)nnc1-c1ccco1", "inhibition": "64.6% (active)"}
{"smiles": "Cc1cccc(N2Cc3ccccc3C2=NC(=O)c2ccc(Cl)nc2)c1", "inhibition": "-3.9%"}
{"smiles": "O=C(Nc1ccccc1)N1CCN(C(=O)Nc2ccccc2)CC1", "inhibition": "15.9%"}
{"smiles": "O=C(COc1ccc(S(=O)(=O)N2CCOCC2)cc1Cl)N1CCOCC1", "inhibition": "19%"}
{"smiles": "O=C(NCc1ccc(Cl)cc1)c1cc2c(nc3sccn32)s1", "inhibition": "66.1% (active)"}
{"smiles": "O=C(Nc1nccs1)C1CCCN1S(=O)(=O)c1cccc2cccnc12", "note": "(centres undefined)", "inhibition": "2.7%"}
{"smiles": "COC(=O)c1ccc(NC(=O)CSc2nnc(-c3ccncc3)n2C)cc1", "inhibition": "-5.5%"}
{"smiles": "Cc1ccc(-n2c(Cc3cccs3)nnc2SCC(=O)OC(C)C)cc1", "inhibition": "4.6%"}
{"smiles": "O=C(NC1CC1)c1ccc2c(c1)NC(=O)c1ccccc1S2", "inhibition": "0.7%"}
{"smiles": "O=C(N/N=C\\c1cccnc1)c1cc(-c2ccccc2)nc2c(Cl)cccc12", "inhibition": "9%"}
{"smiles": "CCn1c(COc2ccccc2)nnc1SCC(=O)NCc1ccco1", "inhibition": "19.2%"}
{"smiles": "CC1(C)Cc2ccccc2/C(=C/C(=O)c2ccccc2)N1", "inhibition": "24.1%"}
{"smiles": "Cn1c(SCC(=O)N2CCCC2)nnc1-c1ccc2c(c1)OCO2", "inhibition": "35%"}
{"smiles": "COc1cccc(CNC(=O)c2nnn(CC(=O)Nc3cc(C)ccc3C)c2N)c1", "inhibition": "37.5%"}
{"smiles": "Cc1c(Cc2ccccc2)c(=O)oc2cc(OCC(N)=O)ccc12", "inhibition": "61.5% (active)"}
{"smiles": "CSc1ncccc1C(=O)NCc1ccccc1Cl", "inhibition": "44.9%"}
{"smiles": "O=C(Nc1cccc(Cl)c1Cl)c1ccccc1NC(=O)C1CC=CCC1C(=O)O", "note": "(centres undefined)", "inhibition": "12.3%"}
{"smiles": "O=C(c1cccc(F)c1)N1CCC(O)(c2cccnc2)CC1", "inhibition": "36.6%"}
{"smiles": "CN(Cc1c(F)cccc1Cl)S(=O)(=O)c1cccs1", "inhibition": "-15.8%"}
{"smiles": "CCOC(=O)c1c(C)[nH]c(C)c1S(=O)(=O)NCCCc1ccco1", "inhibition": "-28.5%"}
{"smiles": "O=C(C1CC(=O)N(c2ccc(F)cc2)C1)N1CCN(c2ccccc2)CC1", "note": "(centres undefined)", "inhibition": "42.6%"}
{"smiles": "Cc1ccc(Nc2nc(N3CCOCC3)nc(N3CCOCC3)n2)cc1Cl", "inhibition": "6.9%"}
{"smiles": "Cn1c(-c2ccc(F)cc2)cnc1SCC(=O)NNC(=O)Cc1ccccc1", "inhibition": "10.2%"}
{"smiles": "Nc1nnc(SCn2nnc3ccccc3c2=O)s1", "inhibition": "16.1%"}
{"smiles": "CCN(c1cccc(C)c1)S(=O)(=O)c1ccc(-c2coc(C)n2)cc1", "inhibition": "-0.1%"}
{"smiles": "Cc1cc(OCc2cc(C(=O)NCc3cc(C(C)C)no3)no2)cc(C)c1Cl", "inhibition": "22.6%"}
{"smiles": "CCCOc1cccc(C(=O)Nc2ccccc2C(=O)N2CCN(C)CC2)c1", "inhibition": "24%"}
{"smiles": "Cc1cc(=O)n2nc(N3CCCC(C(=O)NCc4ccc(Cl)cc4)C3)sc2n1", "note": "(centres undefined)", "inhibition": "27.6%"}
{"smiles": "CC(=O)N1CCC(C(=O)OCc2ccc(Cl)cc2)(c2ccccc2)CC1", "inhibition": "40%"}
{"smiles": "CCN(CC(=O)NCc1cccs1)C(=O)c1ccccc1F", "inhibition": "16.3%"}
{"smiles": "FC(F)(F)c1cccc(Cc2noc(CN3CCC(N4CCCCC4)CC3)n2)c1", "inhibition": "51.8%"}
{"smiles": "O=C(OCCN1C(=O)c2ccccc2C1=O)Oc1ccccc1", "inhibition": "22.3%"}
{"smiles": "Cc1ccc(CNC(=O)CN2CCN(Cc3ccc(Cl)cc3)C2=O)cc1", "inhibition": "4.8%"}
{"smiles": "Cc1cc(-c2n[nH]c(=S)n2/N=C/c2ccco2)n[nH]1", "inhibition": "-60%"}
{"smiles": "COc1ccc(NS(=O)(=O)c2ccc3oc(SCC(N)=O)nc3c2)cc1", "inhibition": "6.3%"}
{"smiles": "COc1cc2[nH]c(=S)n(Cc3ccc(C)o3)c(=O)c2cc1OC", "inhibition": "69.6% (active)"}
{"smiles": "CSCCC(NC(=O)c1ccc(=O)n(C)n1)c1nc2ccccc2[nH]1", "note": "(centres undefined)", "inhibition": "79.8% (active)"}
{"smiles": "CCCn1c(C2CCCN2c2nc(-c3ccc(OC)cc3)cs2)nc2ccccc21", "note": "(centres undefined)", "inhibition": "-1.7%"}
{"smiles": "C=CCn1c(SCc2cc(C(=O)OC)c(C)o2)nnc1-c1ccncc1", "inhibition": "86.5% (active)"}
{"smiles": "CCCNC(=O)COc1coc(CN2CCN(Cc3ccccc3)CC2)cc1=O", "inhibition": "36%"}
{"smiles": "Cc1ccc(OCCCC(=O)NC(C)c2ccccc2)c(C)c1", "note": "(centres undefined)", "inhibition": "48.4%"}
{"smiles": "Cc1ccc(S(=O)(=O)Nc2nc3ccccc3nc2N2CCc3ccccc3C2)cc1", "inhibition": "10.5%"}
{"smiles": "CCCCNC(=O)CSc1nc2ccc(NC(=O)CSc3nnc(N)s3)cc2s1", "inhibition": "-25.6%"}
{"smiles": "CCOC(=O)Cc1csc(NC(=O)CSc2nnc(-c3cccnc3)n2Cc2ccco2)n1", "inhibition": "17.3%"}
{"smiles": "NC(=O)c1c(NC(=O)CSc2nc(N)cc(=O)[nH]2)sc2c1CCCC2", "inhibition": "12.9%"}
{"smiles": "CC1(C)Oc2ccc3ccc(=O)oc3c2/C(=C/NCCO)C1=O", "inhibition": "87% (active)"}
{"smiles": "Cc1cc(C)n2nc(SCC(N)=O)nc2n1", "inhibition": "35.9%"}
{"smiles": "COc1ccc(OCCC(=O)c2ccc(OC)cc2)cc1", "inhibition": "20%"}
